High-throughput results: PubChem, National Center for Advancing Translational Sciences (NCATS)
The sample as a whole holds a higher share of hits than the screen did.
Eya2 inh: Eya2 (human) phosphatase inhibition; recombinant Eya2, OMFP fluorescence dephosphorylation (OMFP is methylfluorescein phosphate); Potency, µM (series often up to 76.9 µM), for the others: top-dose activity, negative = inhibition, most hits filed as inhibitors; 330,000 tested, 0.006% active; AID 488837; note: % is set by controls: 0 for no effect and ±100 for the full control effect
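Eya2 protein (added as 0.2 uM solution) was preincubated with compound for 10 min at ambient temperature in 50 mM HEPES pH 7.5, 50 mM NaCl, 5 uM MgCl2, 0.05% BSA, 1 mM DTT. OMFP (added at 50 uM) then reacted 10 min; fluorescence read at 485/525 nm.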
GALK inhibitor: blocks human galactokinase activity; P51570; Purified GALK, Kinase-Glo residual ATP luminescence; Potency, µM (highest dose often 57.5 µM), for inactives: at the top dose activity change, negative = inhibition, hits mostly inhibitors; 270,000 tested, 0.007% active; note: % is set by controls: 0 for no effect and ±100 for the full control effect
Target sequence (P51570 whole entry, looked up): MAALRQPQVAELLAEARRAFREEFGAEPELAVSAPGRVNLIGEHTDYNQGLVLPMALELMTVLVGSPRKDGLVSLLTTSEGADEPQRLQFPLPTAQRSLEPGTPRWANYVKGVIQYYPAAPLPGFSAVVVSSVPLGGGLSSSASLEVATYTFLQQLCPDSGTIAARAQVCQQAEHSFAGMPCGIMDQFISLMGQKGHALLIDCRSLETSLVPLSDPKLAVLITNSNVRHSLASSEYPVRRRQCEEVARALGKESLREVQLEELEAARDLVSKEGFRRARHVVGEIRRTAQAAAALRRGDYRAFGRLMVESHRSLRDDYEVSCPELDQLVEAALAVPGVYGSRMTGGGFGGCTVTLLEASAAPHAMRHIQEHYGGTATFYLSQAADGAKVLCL
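GALK at 5 nM final was combined with compound, 35 uM ATP and 100 uM galactose in HEPES pH8.0 with MgCl2 and DTT. The reaction ran one hour at room temperature before luminescent ATP detection.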
USP2a block: blocks human ubiquitin-specific protease USP2a; AID 463254; 330,000 tested, 0.01% active; O75604; USP2 core, Ub-CHOP2 coupled fluorogenic reporter, 485/531; Potency, µM (top dose mostly 38.3 µM), without a hit: top-dose activity change, negative = inhibition, most hits filed as inhibitors;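 note: plate controls were DMSO wells for no effect and full inhibition by NEM control for full effect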
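USP2 core (10nM final) preincubated 30min RT with compound in 20mM Tris-HCl pH 8.0, 2mM CaCl2, 2mM beta-mercaptoethanol, 0.05% CHAPS; 25nM Ub-CHOP2 plus 25nM reporter substrate added, fluorescence (Ex485/Em531) read after 60min.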
ClpP mod: qHTS Assay for Activators of ClpP | 340,000 tested, 1.9% active | purified B. subtilis ClpP, FRET peptide cleavage, 20 min | Potency, µM (top dose mostly 57.5 µM), for the others: top-dose activity change, negative = active; active = well fitted falling curve with a large enough effect; inconclusive = small, poorly fitted or top-dose-only effect; inactive = no such curve, though single readings can be large or run the other way; note: the source files actives as falling curves though it sought activators and does not explain the sign; nearly all actives have a fitted effect of over 65% in size
Target sequence (P80244 whole entry, looked up): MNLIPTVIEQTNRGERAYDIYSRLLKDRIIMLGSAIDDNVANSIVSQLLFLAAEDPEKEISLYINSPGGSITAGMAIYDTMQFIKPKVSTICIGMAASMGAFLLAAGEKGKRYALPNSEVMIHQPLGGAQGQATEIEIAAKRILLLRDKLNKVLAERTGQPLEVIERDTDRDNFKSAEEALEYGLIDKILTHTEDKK
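Purified B. subtilis ClpP, 10 microg/mL final in Tris/HCl pH8 with KCl, BSA, glycerol and Tween-20, cleaved an Abz/nitrotyrosine-quenched decapeptide. Fluorescence (ex 320, em 430) was read at 0 and 20 min at room temperature. Delta was normalized to 5.8 microM ADEP and DMSO/no-enzyme controls.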
Starred values were filed as active, the others as inactive; ? = inconclusive; nt = no result shown. Unless noted, calls come from the whole dose curve; as a rule, active = well fitted inhibition curve with a large enough effect; inconclusive = small, poorly fitted or top-dose-only effect, or effect the other way; inactive = flat fitted curve, though single readings scatter. Potency is the fitted concentration of half-maximal effect.

SMILES	Eya2 inh	GALK inhibitor	USP2a block	ClpP mod
CCc1cccc(NC(=O)c2ccc3c(c2)c(C)c(C)n3Cc2ccc(F)cc2)c1	nt	nt	nt	20µM*
O=C(CN1C(=O)c2ccc([N+](=O)[O-])cc2C1=O)NCC1CCCO1 (stereo not given)	-5%	nt	1%	-4%
COc1cc(NC(=O)c2cccs2)c(OC)cc1NC(=O)CCC(=O)Nc1ccc(C)cc1	3%	-1%	4%	nt
c1ccc(C(c2nnnn2C2CCCC2)N2CCCCCC2)nc1 (stereo not given)	22%	2%	1%	22µM*
Cc1ccc(C2NC(=O)NC3=C2CCc2ccccc23)cc1 (stereo not given)	1%	-1%	2%	?
CCNC(=S)NN=C1CCC(C(C)(C)C)CC1 (stereo not given)	17%	1%	0%	28µM*
CCOC(=O)CN1C(=O)CC(c2ccc([N+](=O)[O-])cc2)C1=O (stereo not given)	5%	-2%	3%	1%
Cc1nc(Cl)sc1C(=O)Nc1ccccc1	1%	0%	3%	0%
COc1ccc(-c2cc(-c3ccccc3)nc(N3CCCC3)n2)cc1OC	1%	-4%	-1%	25µM*
COc1ccc(C2C=C(c3ccccc3)Nc3nnnn32)cc1 (stereo not given)	-17%	-2%	1%	?
COc1ccc2c(c1OC)C(=O)OC2Nc1nc2ccccc2s1 (stereo not given)	3%	4%	-6%	-3%
Cc1c(NC(=O)COC(=O)/C=C/c2cccc(Cl)c2)c(=O)n(-c2ccccc2)n1C	1%	nt	-1%	-2%
COC(=O)c1ccc(-c2ccco2)n1Cc1cc(C)ccc1C	-1%	3%	-1%	32µM*
COc1ccc(C(=O)NC(c2ccccc2Cl)c2cc(Cl)c3cccnc3c2O)cc1 (stereo not given)	nt	nt	nt	2%
Cc1ccc(Cl)cc1N1CCN(S(=O)(=O)c2ccc(-c3cnc(C4CC4)o3)cc2)CC1	nt	nt	nt	4%
Cc1ccc(S(=O)(=O)NC2(C(=O)O)CCCC2)cc1	nt	nt	nt	35µM*
COc1ccc(C)cc1NC(=O)CCC(=O)Nc1ccc2nc(N3CCN(C)CC3)cc(C)c2c1	2%	1%	-1%	28µM*
c1ccc(CCNc2nc(-c3ccccn3)cs2)cc1	-1%	1%	-1%	-2%
Cc1cc(NC(=O)c2ccccc2NS(=O)(=O)c2c(C)c(C)cc(C)c2C)no1	0%	-1%	-1%	28µM*
Cc1ccc(-c2c(C(=O)N/N=C/c3ccc(OC(C)C)cc3)nnn2-c2nonc2N)cc1	1%	-2%	-2%	28µM*
CC(C)(C)c1ccc(-c2c(C#N)c(N)nc3c2CCCC3)s1	10%	nt	2%	32µM*
C=CCNc1oc(-c2ccc(OC)cc2)nc1C#N	-21%	-5%	-2%	42%
CCCOC(=O)c1c(NC(=O)C2CCCO2)sc(C(=O)OC)c1C (stereo not given)	-2%	3%	-3%	-2%
COc1cccc(CC(NC(C)=O)C(=O)NC2CCN(c3nc(C)cc(C)c3C#N)CC2)c1OC (stereo not given)	13%	-1%	0%	28µM*
Cc1cc(=O)n2[nH]c(-c3ccc(Cl)cc3)cc2n1	-13%	0%	-3%	28µM*
SMILES	Eya2 inh	GALK inhibitor	USP2a block	ClpP mod
CC(C)Cc1nc2oc3c(=O)[nH]cnc3c2c2c1CCC2	5%	5%	2%	11µM*
COC(=O)C1=C(C)NC2=C(C(=O)C(C(=O)OC)C(c3ccc(OC)cc3)C2)C1c1ccccn1 (stereo not given)	8%	3%	3%	?
Cc1[nH]c(=O)c(C#N)c2c1CSC(C)(C)C2	11%	4%	0%	25µM*
COc1ccccc1Nc1nc(NCCCN(C)C)nc(N)c1[N+](=O)[O-]	0%	-3%	-1%	nt
CN(C(=S)NC1CCCCC1)C1(c2ccccc2Cl)CCCCC1=O (stereo not given)	-5%	2%	3%	nt
Cc1ccc(N(Cc2cccs2)C(=O)COc2ccccc2[N+](=O)[O-])cc1	nt	nt	nt	-1%
CN(C)CCSc1nc(-c2ccccc2)nc2c1CCCC2	-2%	6%	1%	16µM*
CCCCC1(Cc2ccc(OC)c([N+](=O)[O-])c2)C(=O)N(c2ccccc2)N(c2ccccc2)C1=O	-25%	0%	-1%	0%
COc1ccc(-c2nnc(SCC(=O)Nc3ccc(F)cc3)s2)cc1	nt	nt	nt	14µM*
Cc1ccc(S(=O)(=O)c2cn(Cc3ccc(F)cc3)c3cc(N4CCCC4)c(F)cc3c2=O)cc1	nt	nt	nt	-5%
c1nc2sc3c(c2c2nnnn12)CCCC3	5%	-3%	0%	16µM*
Cc1[nH]c2ccccc2c1C(=O)COC(=O)c1ccccc1O	-9%	nt	-2%	3.5µM*
CC1CC(C)CN(C(=O)COC(=O)c2cc3ccccc3oc2=O)C1 (stereo not given)	-5%	nt	2%	35µM*
Clc1ccc(Cl)c(OCCCCN2CCCCC2)c1	8%	5%	1%	0%
COc1cc2c(C#CCCCO)c(-c3ccc(C#N)cc3)oc(=O)c2cc1OC	17%	nt	0%	14µM*
COc1ccc2cc3c(N)nn(C(=O)c4ccccc4[N+](=O)[O-])c3nc2c1	?	0%	4%	28µM*
O=C(Cn1c(-c2cccs2)cc2ccccc21)NCCCN1CCN(c2cccc(Cl)c2)CC1	nt	nt	nt	25µM*
COc1cc2c(cc1OC)-c1nnc(-c3ccco3)n1C1(CCCC1)C2	2%	-4%	-2%	32µM*
COCCN(C(=O)COC(=O)/C=C/c1cccc(OC)c1)c1c(N)n(CC(C)C)c(=O)[nH]c1=O	2%	nt	0%	32µM*
CCc1c(C)nc(SCC(=O)Nc2cccc(Br)c2)[nH]c1=O	-8%	1%	0%	-2%
Cc1ccc(S(=O)(=O)N(C)C)cc1NC(=O)c1ccc2ccccc2n1	1%	-3%	0%	-4%
COc1ccc(OCc2ccc(-c3nc(C#N)c(NCc4ccccc4)o3)o2)cc1	nt	nt	nt	11µM*
COc1ccc(CNc2nc(-c3ccc(OC)c(OC)c3)cc(C(F)(F)F)n2)cc1	nt	nt	nt	4%
CCSc1nc(-c2ccc(OC)cc2)ccc1C#N	14%	1%	-2%	28µM*
Cc1ccc(CNC(=O)c2cc3c(=O)n(Cc4cccnc4)ccc3nc2C)cc1	nt	nt	nt	28µM*
SMILES	Eya2 inh	GALK inhibitor	USP2a block	ClpP mod
CCOC(=O)c1cc(CC)sc1NC(=O)c1ccc2c(c1)OCCO2	-7%	0%	8%	25µM*
COCCn1nnnc1C(c1cccs1)N1CCN(c2ccccc2)CC1 (stereo not given)	14%	0%	-2%	-1%
COCCOC(=O)C1=C(C)N(Cc2ccccc2)C(=O)NC1c1ccc(OC)cc1 (stereo not given)	32%	2%	0%	-6%
CC(=O)Nc1ccc(C(=O)OCC(=O)N2CC3(C)CC2CC(C)(C)C3)cc1 (stereo not given)	-2%	nt	3%	nt
CCOC(=O)c1[nH]c2ccc(C)cc2c1NC(=O)CN1CCCCC1	6%	0%	-1%	32µM*
O=C(CNS(=O)(=O)c1cccs1)N1CCN(c2ccccc2F)CC1	-10%	-1%	-1%	0%
